PME-1 primary – PME-1 inhibitors via competitive probe labeling, primary screen, biochemical, fluorescence polarization, FP-Rh probe, HTS; Protein phosphatase methylesterase 1 (Homo sapiens), Q9Y570; recombinant PME-1; inhibition, % at 5.9 µM; actives 0.53% (n = 320,000);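 active means inhibition above the campaign mean of all compounds plus 3 SD, cut at about 26% in these data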;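 further: competitive labeling of PME-1 active site by serine hydrolase directed probe; 0% = PME-1 with DMSO and 100% = wells lacking PME-1 enzyme; inhibitors block probe labeling so polarization falls and inhibition rises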
LYPLA2 inh – LYPLA2 inhibitors, primary screen, counter-screen for PME1 inhibitor project, biochemical, fluorescence polarization, FP-Rh probe ABPP; Acyl-protein thioesterase 2 (Homo sapiens), O95372; recombinant LYPLA2; inhibition, % at 5.9 µM; actives 0.38% (n = 320,000);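 active means inhibition above the screen-wide mean plus 3 SD, limit set per campaign, cut at about 26% in these data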;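 further: 0% = LYPLA2 with DMSO and 100% = wells lacking LYPLA2 enzyme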
Target sequence (O95372 whole entry, looked up): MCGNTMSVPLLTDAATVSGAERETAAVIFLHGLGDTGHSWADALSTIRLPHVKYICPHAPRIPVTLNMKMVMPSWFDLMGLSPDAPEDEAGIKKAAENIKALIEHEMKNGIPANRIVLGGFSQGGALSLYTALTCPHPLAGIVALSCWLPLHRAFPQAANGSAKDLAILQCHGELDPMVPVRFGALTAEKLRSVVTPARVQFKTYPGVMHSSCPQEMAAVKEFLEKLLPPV
LYPLA1 counter – LYPLA1 inhibitors, primary screen, counter-screen for PME1 inhibitor project, biochemical, fluorescence polarization, FP-Rh probe ABPP | recombinant LYPLA1 | Acyl-protein thioesterase 1 (Homo sapiens), O75608 | actives 0.16% (n = 320,000) | inhibition, % at 5.9 µM;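 active means inhibition above the mean of all tested compounds plus 3 SD, set per campaign, cut at about 14% in these data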;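 further: inhibitors block serine hydrolase probe labeling of LYPLA1 so polarization falls; 0% = enzyme with DMSO and 100% = wells lacking LYPLA1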
Target sequence (O75608 whole entry, looked up): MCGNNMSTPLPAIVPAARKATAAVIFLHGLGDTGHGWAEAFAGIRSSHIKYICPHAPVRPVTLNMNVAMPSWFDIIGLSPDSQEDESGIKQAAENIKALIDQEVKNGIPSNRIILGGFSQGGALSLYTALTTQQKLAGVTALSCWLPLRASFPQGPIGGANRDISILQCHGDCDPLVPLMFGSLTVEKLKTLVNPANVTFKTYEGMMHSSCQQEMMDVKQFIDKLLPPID
Fam108B counter – mouse Fam108B serine hydrolase inhibitors, primary screen, counter-screen for RBBP9 inhibitor project, biochemical, fluorescence polarization; recombinant Fam108B, FP-Rh probe fluorescence polarization; inhibition, % at 9.51 µM; AID 1947, 2009; actives 0.33% (n = 300,000);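 active means inhibition above the screen mean inhibition plus 3 SD, computed separately per campaign, cut at about 18% in these data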;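 further: inhibitors lower polarization as less probe binds the enzyme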
GSTO1 inh – inhibitors of recombinant GSTO1, primary screen, counter-screen for RBBP9 inhibitor project, biochemical, fluorescence polarization. Glutathione S-transferase omega-1 (Homo sapiens), P78417. activity-based probe fluorescence polarization. inhibition, % at 5.96 µM. actives 1.1% (n = 300,000). AID 1974, 2009;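 active means inhibition above the campaign mean inhibition plus 3 SD, cut at about 35% in these data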;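 further: 0% = GSTO1-1 with DMSO and 100% = wells lacking GSTO1-1 enzyme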
PAD4 inh – human PAD4 inhibitors, primary screen, biochemical, fluorescence polarization, 1536-well format; Protein-arginine deiminase type-4 (Homo sapiens), Q9UM07; recombinant PAD4, RCA probe fluorescence polarization; inhibition, % at 6.36 µM; actives 0.41% (n = 330,000); AID 485272, 2010;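 active means percent inhibition above a cutoff equal to the mean of all tested compounds plus 3 SD, cut at about 15% in these data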;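 further: 0% = PAD4 with RCA probe and DMSO and 100% = probe without PAD4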
* marks the source's active call; other numbers are inactive results. Only some compounds are listed: those with a hit (about 1.8% of all), similar ones and a draw of the others.

For Nc1ccc(N2CCCCCC2)cc1 the results were PME-1 primary 16, LYPLA2 inh 9, LYPLA1 counter 3, Fam108B counter 13, GSTO1 inh 78* and PAD4 inh 43*.
COC(=O)CCCC1=CC2=CC(=O)C(C)(OC(=O)C3CCCC3)C(=O)C2=CO1 (configuration not stated) was read as PME-1 primary 0, LYPLA2 inh -4, LYPLA1 counter -2, Fam108B counter -2, GSTO1 inh 18 and PAD4 inh 3.
Screening Cc1cc(C(=O)N/N=C2\CC(=O)c3ccccc32)c(C)n1-c1ccc(F)cc1 returned PME-1 primary 10, LYPLA2 inh 6, LYPLA1 counter -4, Fam108B counter 6, GSTO1 inh 55* and PAD4 inh -5.
Oc1ccc(O)c(Cc2nc3ccccc3s2)c1 was read as PME-1 primary -1, LYPLA2 inh -2, LYPLA1 counter -1, Fam108B counter 1, GSTO1 inh 61* and PAD4 inh -7.
Screening CCOc1ccc(N2C(=O)CS/C2=C(\C(Cl)=C(Cl)Cl)[N+](=O)[O-])cc1 returned PME-1 primary 3, LYPLA2 inh 6, LYPLA1 counter -4, Fam108B counter 7, GSTO1 inh 51* and PAD4 inh -19.
Screening Cc1ccc(O)c(C(=O)c2cc(C#N)c(=O)n(-c3nccs3)c2)c1 returned PME-1 primary 33*, LYPLA2 inh -7, LYPLA1 counter -7, Fam108B counter 8, GSTO1 inh 9 and PAD4 inh -11.
Screening Cc1ccc(S(=O)(=O)Nc2cccc(C(=O)N3CCOCC3)c2)c(C)c1NS(C)(=O)=O returned PME-1 primary -1, LYPLA2 inh 8, LYPLA1 counter 4, Fam108B counter 2, GSTO1 inh 9 and PAD4 inh -6.
For COc1cc(/C=N/NC(=O)[C@H](Cc2c[nH]c3ccccc23)NC(=O)OCC(C)C)cc([N+](=O)[O-])c1O the results were PME-1 primary 30*, LYPLA2 inh -4, LYPLA1 counter 3, Fam108B counter 9, GSTO1 inh 21 and PAD4 inh 4.
For O=C(COC(=O)c1ccc(OC(F)F)cc1)NCCCN1CCCC1=O the results were PME-1 primary -5, LYPLA2 inh -4, LYPLA1 counter 3, Fam108B counter 8, GSTO1 inh 14 and PAD4 inh 4.
Screening Cc1nnsc1C(=O)NC1CCCc2c1cnn2-c1ccc(C(C)(C)C)cc1 (configuration not stated) returned PME-1 primary 2, LYPLA2 inh 10, LYPLA1 counter 3, Fam108B counter -3, GSTO1 inh 35* and PAD4 inh 0.
`COc1ccc(/C=C2\CN(Cc3ccccc3)C/C(=C\c3ccc(OC)c(O)c3)C2=O)cc1O` gave PME-1 primary 27*, LYPLA2 inh 15, LYPLA1 counter -4, Fam108B counter 16, GSTO1 inh 17 and PAD4 inh 0.
For CCCc1cc(=O)[nH]c(SCC(=O)c2ccc(S(=O)(=O)N3CCCC3)cc2)n1 the results were PME-1 primary 5, LYPLA2 inh 2, LYPLA1 counter 1, Fam108B counter 0, GSTO1 inh 37* and PAD4 inh -1.
`O=C(CSc1nccn(-c2cccc(F)c2)c1=O)Nc1ccc(Cl)cc1F` gave PME-1 primary -8, LYPLA2 inh -4, LYPLA1 counter -3, Fam108B counter -2, GSTO1 inh -6 and PAD4 inh -1.
`Nc1[nH]n(-c2ccccc2)c(=O)c1N=Nc1ccc2c(c1)OCCO2` gave PME-1 primary 43*, LYPLA2 inh 6, LYPLA1 counter 0, Fam108B counter 11, GSTO1 inh 10 and PAD4 inh 2.
O=c1cc(N2CCCCC2)c(-c2ccccc2)nn1Cc1c(Cl)cccc1Cl was read as PME-1 primary 30*, LYPLA2 inh 2, LYPLA1 counter -4, Fam108B counter -3, GSTO1 inh 2 and PAD4 inh 1.
Screening O=c1nc(/C=C/c2cc([N+](=O)[O-])ccc2Cl)cc(C(F)(F)F)[nH]1 returned PME-1 primary 27*, LYPLA2 inh 5, LYPLA1 counter -2, Fam108B counter 8, GSTO1 inh 12 and PAD4 inh 5.
O=C(NC1CC(=O)c2sccc21)c1ccc(Cl)cc1Cl (configuration not stated) was read as PME-1 primary 4, LYPLA2 inh 2, LYPLA1 counter 1, Fam108B counter 0, GSTO1 inh 10 and PAD4 inh 0.
Screening N#CCC(=O)c1ccccc1Oc1ccc(Cl)cc1 returned PME-1 primary 41*, LYPLA2 inh 4, LYPLA1 counter -4, Fam108B counter 1, GSTO1 inh 7 and PAD4 inh -4.
For Cc1cc(C)c(-c2noc(C(=O)OC(C)(C)C)c2C(=O)OC(C)(C)C)c(C)c1 the results were PME-1 primary 2, LYPLA2 inh 2, LYPLA1 counter 5, Fam108B counter 6, GSTO1 inh -1 and PAD4 inh -4.
Screening O=C(CC1CC2CCC1C2)NCCc1ccc(Cl)cc1 (configuration not stated) returned PME-1 primary -1, LYPLA2 inh 1, LYPLA1 counter 1, Fam108B counter 1, GSTO1 inh 4 and PAD4 inh -4.
`O=[N+]([O-])c1cc(S(=O)(=O)Nc2cccc(C(F)(F)F)c2)ccc1-n1nnc2ccccc21` gave PME-1 primary 33*, LYPLA2 inh -10, LYPLA1 counter -6, Fam108B counter -4, GSTO1 inh -43 and PAD4 inh -2.
CC(NC(=O)CCl)c1ccc(Cl)c(Cl)c1 (configuration not stated) was read as PME-1 primary 4, LYPLA2 inh 9, LYPLA1 counter 1, Fam108B counter 1, GSTO1 inh 96* and PAD4 inh -3.
For CC(=O)Nc1ccc(NC(=O)CCCCCN2C(=O)c3ccccc3C2=O)cc1 the results were PME-1 primary -2, LYPLA2 inh 14, LYPLA1 counter -2, Fam108B counter -3, GSTO1 inh 6 and PAD4 inh 5.
CCCC(=O)N1CCN(c2ccc(NC(=O)c3ccc(OCC)c([N+](=O)[O-])c3)cc2)CC1 was read as PME-1 primary 6, LYPLA2 inh 17, LYPLA1 counter 1, Fam108B counter 0, GSTO1 inh -3 and PAD4 inh 0.
Screening O=C(N/N=C/c1cccs1)c1cncc(Br)c1 returned PME-1 primary -1, LYPLA2 inh 1, LYPLA1 counter 1, Fam108B counter 1, GSTO1 inh 8 and PAD4 inh -4.

Screening results: PubChem BioAssay, The Scripps Research Institute Molecular Screening Center
